Compounds with a hit are over-represented: about 3.3% of the library has one in this group of screens.
TLR4 MyD88 comp: inhibitors of human TLR4-MyD88 binding. O00206+Q99836. HeLa CL3-4 TLR4/MyD88 BLA complementation, FRET ratio. inhibition, % at 8.4 µM. 0.18% of 200,000 active. AID 861; in the data active = inhibition above about 25%
rCAG binder: r(CAG) repeat RNA binding; inhibition, % at 3 µM; AID 651821; TO-PRO-1 dye displacement fluorescence; 1.3% of 370,000 active;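 active = inhibition above the plate cutoff, the mean of all test compounds on that plate plus 3 SD, cut at about 35% in these data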;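 note: higher means more dye released from RNA so lower well fluorescence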
NOD2-RIPK2 inh: blocks binding of human NOD2 to RIPK2. O43353. CHO BLA complementation NOD2-RIPK2, CCF4 ratio. inhibition, % at 4.98 µM. 0.38% of 360,000 active; in the data active = inhibition above about 21%
Target sequence (O43353 whole entry, looked up): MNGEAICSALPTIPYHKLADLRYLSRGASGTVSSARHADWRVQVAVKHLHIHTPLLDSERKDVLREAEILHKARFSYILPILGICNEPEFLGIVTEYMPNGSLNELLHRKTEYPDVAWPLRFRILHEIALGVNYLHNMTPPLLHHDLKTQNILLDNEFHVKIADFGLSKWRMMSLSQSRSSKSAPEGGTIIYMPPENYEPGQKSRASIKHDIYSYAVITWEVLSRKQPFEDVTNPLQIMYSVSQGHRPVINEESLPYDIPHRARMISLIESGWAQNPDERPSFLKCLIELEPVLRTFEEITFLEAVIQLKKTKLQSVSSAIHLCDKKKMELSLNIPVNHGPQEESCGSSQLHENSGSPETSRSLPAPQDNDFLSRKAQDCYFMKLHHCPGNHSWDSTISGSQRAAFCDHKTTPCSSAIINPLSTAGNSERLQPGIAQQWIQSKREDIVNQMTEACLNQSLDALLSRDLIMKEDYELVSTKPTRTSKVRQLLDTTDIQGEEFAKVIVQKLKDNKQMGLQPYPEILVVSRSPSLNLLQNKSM
PRMT1 FP inh: PRMT1 (human) inhibition, primary screen | recombinant PRMT1, activity-based probe fluorescence polarization | inhibition, % at 2.79 µM | 1.3% of 370,000 active;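 active = inhibition above about 21% made by adding two undisclosed values, limit read from the data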
TLR9-MyD88 inh: TLR9-MyD88 interaction inhibition | AID 504734 | 0.21% of 340,000 active | inhibition, % at 4.98 µM | Q9NR96+Q99836 | CHO BLA complementation TLR9-MyD88, CCF4 FRET ratio;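 active = inhibition above the mean over all tested compounds plus 3 SD, cut at about 21% in these data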
ABHD5-PLIN5 inh: ABHD5-PLIN5 protein interaction inhibition | Split G. princeps luciferase complementation, luminescence, 4 h | inhibition, % at 4 µM | 0.78% of 360,000 active | AID 602281;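 active = inhibition above the mean inhibition across every tested compound plus 3 SD, cut at about 22% in these data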
rCAG bind conf: r(CAG) RNA repeat binding, confirmation. shares compounds with rCAG binder. TO-PRO-1 dye displacement fluorescence. inhibition, % at 3 µM. 70% of 4,300 active. AID 652065;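 active = inhibition above a per-plate cutoff, the mean inhibition of sample wells plus 3 SD, cut at about 35% in these data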;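 note: loss of TO-PRO-1 fluorescence as compound displaces dye from 1x1 AA loop RNA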
DNA CAG counter: disrupts DNA CAG TO-PRO-1 complex, flagging rCAG hits; AID 652068; shares compounds with rCAG binder; d(CAG) DNA oligo TO-PRO-1 dye displacement, fluorescence; inhibition, % at 3 µM; 94% of 4,300 active;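 active = inhibition above its plate's cutoff, the mean test-well inhibition plus 3 SD, cut at about 4.8% in these data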;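 note: hits displace the dye from DNA and so lower well fluorescence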
PRMT1 confirm: PRMT1 (human) inhibition, FP confirmation; 42% of 3,300 active; AID 687036; recombinant His-PRMT1, activity-based probe fluorescence polarization; inhibition, % at 2.79 µM; shares compounds with PRMT1 FP inh;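 active = mean inhibition across replicates above the hit cutoff derived for the earlier primary screen, cut at about 22% in these data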
Each line names hits and unclear results; the compound was inactive in the other large screens (follow-up assays come after a bar, where shown).

COc1ccc(Cl)cc1NC(=O)CSc1sc2c(O)cc(=O)[nH]c2c1C#N	rCAG binder 55, PRMT1 FP inh 29 (no result: TLR4 MyD88 comp) | rCAG bind conf inactive | DNA CAG counter 16 | PRMT1 confirm inactive
COC(=O)[C@]12C[C@H](CC(=O)NCCC(C)C)C(=O)N(CCC3=CCCCC3)C1=C[C@H](C1CCCC1)O[C@@H]2C	none (no result: TLR4 MyD88 comp, NOD2-RIPK2 inh, TLR9-MyD88 inh, ABHD5-PLIN5 inh)
COc1ccc(CN2C(C(=O)NC3CCCC3)CSCCS2(=O)=O)cc1 (stereo not given)	none (no result: TLR4 MyD88 comp, NOD2-RIPK2 inh, TLR9-MyD88 inh, ABHD5-PLIN5 inh)
O=C(CCCCCCCC(=O)c1ccccc1)c1ccccc1	none
NS(=O)(=O)c1ccc(NC(=S)NC(=O)/C=C/c2ccco2)cc1	rCAG binder 40, PRMT1 FP inh 56 | rCAG bind conf inactive | DNA CAG counter 11 | PRMT1 confirm inactive
O=C(CC1SC(=O)N(c2ccccc2)C1=O)Nc1ccc(Br)cc1 (stereo not given)	rCAG binder 42, PRMT1 FP inh 32 (no result: TLR4 MyD88 comp, TLR9-MyD88 inh) | rCAG bind conf inactive | DNA CAG counter 8.1 | PRMT1 confirm 102
CCSc1nnc(NC(=O)CSc2sc3c(O)cc(=O)[nH]c3c2C#N)s1	rCAG binder 58, PRMT1 FP inh 27 (no result: TLR4 MyD88 comp) | rCAG bind conf 63 | DNA CAG counter 28 | PRMT1 confirm inactive
O=C(COc1ccc(/C=C\[N+](=O)[O-])cc1)N1CCOCC1	none
CC(=O)c1cc(-c2cc3ccccc3o2)c(=O)n2c1CCC2	none (no result: TLR4 MyD88 comp, NOD2-RIPK2 inh, TLR9-MyD88 inh, ABHD5-PLIN5 inh)
COc1ccc(Cl)c2sc(N(CCN(C)C)C(=O)C3=COCCO3)nc12	none (no result: TLR4 MyD88 comp)
O=C(COC(=O)c1cc(S(=O)(=O)N2CCCC2)ccc1O)Nc1ccc(S(=O)(=O)N2CCOCC2)cc1	none (no result: TLR4 MyD88 comp)
Cc1ccc(C(=O)N/C(=C\c2ccc3c(c2)OCO3)C(=O)Nc2ccc(C(=O)O)cc2)cc1	none
O=C(CC1SC(=O)N(c2ccccc2)C1=O)Nc1ccc(Cl)cc1 (stereo not given)	rCAG binder 43, PRMT1 FP inh 26 (no result: TLR4 MyD88 comp) | rCAG bind conf inactive | DNA CAG counter 6.6 | PRMT1 confirm 92
CCOC(=O)C1=C(O)/C(=C\c2ccc(CNS(=O)(=O)c3ccc(Br)cc3)o2)N=C1C	rCAG binder 37, PRMT1 FP inh 34 | rCAG bind conf 43 | DNA CAG counter 16 | PRMT1 confirm inactive
COc1ccccc1NC(=O)CSc1sc2c(O)cc(=O)[nH]c2c1C#N	rCAG binder 52, PRMT1 FP inh 27 (no result: TLR4 MyD88 comp) | rCAG bind conf inactive | DNA CAG counter 8.2 | PRMT1 confirm inactive
COc1ccc(NS(=O)(=O)c2cc(N=Nc3c(O)[nH]c(=O)[nH]c3=O)ccc2OC)cc1Br	none (no result: TLR4 MyD88 comp)
CCSc1nc(-c2ccco2)ccc1C#N	rCAG binder 56, PRMT1 FP inh 31 | rCAG bind conf inactive | DNA CAG counter 8.6 | PRMT1 confirm inactive
O=C(COC(=O)c1cccc(S(=O)(=O)NCc2ccccc2)c1)NC1CC1	none (no result: TLR4 MyD88 comp)
Cc1cc(=O)[nH]c2sc(C(=O)N3c4ccccc4CC3C)c(N)c12 (stereo not given)	none (no result: TLR4 MyD88 comp)
COc1ccc(S(=O)(=O)/N=C2/NC(=O)/C(=C/c3ccco3)S2)cc1	rCAG binder 85, PRMT1 FP inh 47 | rCAG bind conf 42 | DNA CAG counter 11 | PRMT1 confirm inactive
Nc1c(C(=O)NCC2CCCO2)sc2nc3c(c(-c4ccco4)c12)CC/C3=C\c1ccco1 (stereo not given)	rCAG binder 60, PRMT1 FP inh 36 | rCAG bind conf 83 | DNA CAG counter 53 | PRMT1 confirm 47
Cc1nn(-c2ccccc2)c(Cl)c1/C=C1/C(=N)N2N=C(C(C)C)SC2=NC1=O	none
CCN1CCN(Cc2ccc(NC(=O)c3cc(NC(=O)c4cc(C)on4)cc(OC)c3)cc2C(F)(F)F)CC1	none (no result: TLR4 MyD88 comp)
O=C(/C=C/c1ccco1)c1cccnc1	rCAG binder 36, PRMT1 FP inh 47 (no result: TLR4 MyD88 comp) | rCAG bind conf inactive | DNA CAG counter 5.2 | PRMT1 confirm inactive
CCCCc1c(O)nc(SCC(=O)Nc2cccc3ccccc23)n(-c2ccccc2OC)c1=O	rCAG binder 35, PRMT1 FP inh 42 (no result: TLR4 MyD88 comp) | rCAG bind conf inactive | DNA CAG counter 7.8 | PRMT1 confirm 23
NS(=O)(=O)c1ccc(-c2ccc(C=O)o2)cc1	none (no result: TLR9-MyD88 inh)
N#Cc1c(Cl)nsc1NN	rCAG binder 92, PRMT1 FP inh 40 | rCAG bind conf inactive | DNA CAG counter 4.8 | PRMT1 confirm inactive
O=C(O)C(Cc1ccccc1)N1C(=O)/C(=C/C=C/c2ccco2)SC1=S (stereo not given)	rCAG binder 90, PRMT1 FP inh 61 (no result: TLR4 MyD88 comp) | rCAG bind conf 92 | DNA CAG counter 68 | PRMT1 confirm 34
CCOc1ccc(C2C(C(=O)Nc3ccccc3)=C(C)N=c3s/c(=C/c4cccc(OCC(=O)O)c4)c(=O)n32)cc1 (stereo not given)	rCAG binder 67, PRMT1 FP inh 25 | rCAG bind conf 83 | DNA CAG counter 54 | PRMT1 confirm inactive
CCc1nc2c(OCc3ccc4c(c3)OCO4)cccn2c1N(C=O)Cc1ccccc1	none (no result: TLR4 MyD88 comp, TLR9-MyD88 inh)
COCCN1C(=O)Cc2c1nc(N)c1c(N)nc(N3CCN(c4ccc(F)cc4)CC3)c(C#N)c21	rCAG binder 38, PRMT1 FP inh 27 | rCAG bind conf inactive | DNA CAG counter 15 | PRMT1 confirm inactive
CC1Cc2ccccc2N1C(=O)COC(=O)c1ccc(Cl)c(S(=O)(=O)N2CCOCC2)c1 (stereo not given)	none (no result: TLR4 MyD88 comp)
CCOC(=O)C1=C(O)/C(=C/c2ccc(CNC(=O)C(=O)Nc3ccc(C)cc3)o2)N=C1C	rCAG binder 49, PRMT1 FP inh 48 | rCAG bind conf inactive | DNA CAG counter 11 | PRMT1 confirm inactive
O=C(O)c1ccc(NS(=O)(=O)c2ccc3c(c2)C2C=CCC2C(c2ccccc2F)N3)cc1 (stereo not given)	rCAG binder 88, PRMT1 FP inh 47 | rCAG bind conf 61 | DNA CAG counter 27 | PRMT1 confirm inactive
CCCS(=O)(=O)N1CCCC(C(=O)Nc2ccc3c(c2)CCC3)C1 (stereo not given)	none (no result: TLR4 MyD88 comp)
C=C1c2cccc(O)c2C(=O)C2C(=O)[C@]3(O)C(=O)C(C(N)=O)C(=O)[C@@H](N(C)C)[C@@H]3[C@@H](O)[C@H]12 (stereo not given in full)	rCAG binder 85, PRMT1 FP inh 62 (no result: TLR4 MyD88 comp) | rCAG bind conf inactive | DNA CAG counter 10 | PRMT1 confirm 22
COc1ccc(Br)cc1C(=O)Nc1ccc(NC(=O)c2ccco2)cc1	none
